Bioassay records: PubChem, several laboratories
cardiac RTF act = increases calcium sensitivity of human cardiac regulated thin filaments. IANBD-labeled TnC RTF fluorescence at EC20 calcium; 0% EC20 calcium, 100% full calcium. activation, % at 7.2 µM. 0.24% of 340,000 active;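 active = activation above the mean over all tested compounds plus 3 SD, cut at about 30% in these data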;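 also: rise in fluorescence read as greater calcium sensitivity of cardiac thin filaments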
Cardiac RTF inh = cardiac RTF calcium desensitization. P19429+P45379. IANBD-labeled cardiac RTF, Ca2+ fluorescence. inhibition, % at 7.15 µM. 0.12% of 340,000 active. AID 493244;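 active = inhibition above the mean inhibition of all tested compounds plus 3 SD, cut at about 17% in these data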;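 also: assay run at fixed EC70 calcium of 1.6 mM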
Myeloid diff MLP = promotes myeloid progenitor differentiation; ER-HoxA9 myeloid progenitors, lysozyme-GFP differentiation, flow cytometry; calls only at 10 µM; 1% of 360,000 active;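 active = normalized GFP-positive differentiation at or above the plate's own cutoff, the solvent-only control mean plus 3 SD; inconclusive = no clear call, values can overlap the other calls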;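 also: cells exposed to compound for four days before flow analysis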
CRFR2-BP ag = CRF-BP/CRF-R2 complex agonism; HEK293 CRF-R2/CRF-BP, calcium dye fluorescence (FLIPR); percent of saturating CRF peptide response; activation, % at 13.2 µM; 0.46% of 350,000 active; AID 588473;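 active = activation of at least 50%, plus an integration ratio under a set limit after plate pattern correction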;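 also: plate controls were neutral control wells without compound for no effect and CRF at EC100 for full effect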
CRFBP-R2 block = blocks CRF-induced signaling of the CRF-BP/CRF-R2 complex; inhibition, % at 11.8 µM; HEK293 CRF-R2/CRF-BP, CRF-induced calcium fluorescence; 0.59% of 350,000 active; AID 588475;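 active = inhibition of the ligand-induced calcium signal above about 50% at the single tested concentration, limit read from the data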
* hit, by the source's call; i = inactive; ? = inconclusive; . = no result given; + = active, no number; ! = a repeat was not active. Sampled rows, rich in hits. Any-hit rate of the full collection: about 2.2%.

SMILES	cardiac RTF act	Cardiac RTF inh	Myeloid diff MLP	CRFR2-BP ag	CRFBP-R2 block
CC(=O)N(C)c1ccc(N=NC2C(=O)N(C(N)=S)N=C2C)cc1 (stereo not drawn)	4.8	-9.1	i	2.0	50.6*
CC1=C(C(=O)O)N2C(=O)C(NC(=O)c3nn(C)cc3[N+](=O)[O-])C2SC1 (stereo not drawn)	.	.	i	2.9	-41.4
CCC(C)Sc1cccc(-c2nc3cc(C)ccn3c2NC2CCCCC2)c1 (stereo not drawn)	1.2	-12.6	+!	1.0	-3.9
CCNc1c2c3c(cccc3n(C)c1=O)C(=O)c1ccccc1-2	.	.	.	179.2*	-158.2
COC(=O)C(CC(C)C)NC(=O)C(N)Cc1ccccc1 (stereo not drawn)	7.5	-3.1	i	1.5	-12.3
Cc1ccc(C2=NN(C(=O)CSc3nnnn3C)C(c3ccco3)C2)cc1 (stereo not drawn)	3.1	-3.6	i	-3.6	11.3
Cc1ccccc1C(=O)NNC(=S)NC(=O)COc1ccccc1	-8.8	-1.3	.	129.1*	11.3
O=C(NCc1ccccc1)C(C1CC1)n1c(=O)c(-c2ccco2)nc2ccccc21 (stereo not drawn)	.	.	i	.	.
CCN(CC)S(=O)(=O)c1cc(OC)c(C)cc1C	-1.0	-1.2	i	-2.0	68.8*
CC1CN(C(=O)c2ccc(NS(=O)(=O)c3ccc(C(C)(C)C)cc3)cc2)CC(C)O1 (stereo not drawn)	-5.1	-10.0	i	56.8*	-58.1
CCOc1ccccc1/C=C(/NC(=O)c1ccccc1)C(=O)NC(C)c1ccccc1 (stereo not drawn)	-2.7	-1.6	i	-0.6	113.4*
CC1(C)Cc2c(c(N3CCOCC3)nc3sc(-c4ccc(C(=O)O)o4)c(N)c23)CO1	4.7	-15.2	+	2.6	-36.0
CC(C)[C@@H](C(=O)N1CCCC1)N1C(=O)N2CCc3c([nH]c4ccccc34)[C@@]2(C)C1=O	0.6	-9.1	i	5.4	-3.3
CC(=O)c1ccc(-c2cccs2)s1	7.0	-0.5	i	0.8	63.7*
Cc1cc(SCC(=O)N/N=C/c2ccc(O)c(O)c2O)c(C)cc1Br	0.5	-5.9	+	-5.5	-53.2
CC(=O)c1ccc2noc(-c3ccccc3)c2c1	11.0	-1.7	i	2.7	21.6
O=S1(=O)CC(N2CCN(CC3CC3)CC2)CN1CCc1ccccc1 (stereo not drawn)	.	.	i	.	.
Cc1ccc(CN2CCC(Oc3cccc(C(=O)NCc4cccnc4)c3)CC2)o1	3.8	-20.4	+	27.3	-17.0
COc1ccccc1N1C(=O)N(C(C)=O)C2C1Nc1ccccc1N2C (stereo not drawn)	12.9	-26.9	+	13.7	-22.0
Cc1c(CCC(=O)NCCCn2ccnc2)c(=O)oc2c(C)c3oc4c(c3cc12)CCCC4	5.4	-8.7	+	-3.4	-4.5
Cc1cc(NS(=O)(=O)c2ccc(NC(=O)c3c(F)c(F)c(F)c(F)c3F)cc2)nc(C)n1	-3.8	-3.4	i	1.1	-2.6
Cc1ccc(C(=O)N2c3ccccc3N(Cc3ccccc3)C(=O)C2(C)C)cc1	2.8	2.0	i	5.6	52.1*
O=C(COC(=O)C1CC(=O)N(Cc2ccco2)C1)c1ccc(OC(=O)c2ccco2)cc1 (stereo not drawn)	-3.6	3.2	i	3.2	81.9*
CC[n+]1c(/C=C/c2c[nH]c3ccccc23)ccc2cc(C)ccc21	.	.	.	270.7*	-303.1
O=C(c1cccc(C(F)(F)F)c1)C1CCCN(C(=O)c2cc(C3CC3)[nH]n2)C1 (stereo not drawn)	-3.3	-0.8	+	-1.0	-4.6
SMILES	cardiac RTF act	Cardiac RTF inh	Myeloid diff MLP	CRFR2-BP ag	CRFBP-R2 block
CCc1ccc2nc3nc(C)cc(C)c3c(N)c2c1	4.7	-9.0	+	18.7	18.4
CCCCN(C)CC(O)Cn1cc(/C=C/C(=O)c2cccs2)c2ccccc21 (stereo not drawn)	19.3	-21.9	i	33.4	-93.8
CC1=CCC(C(=O)O)C(C(=O)Nc2nc3ccc(S(C)(=O)=O)cc3s2)C1 (stereo not drawn)	0.7	0.6	+	-0.9	10.1
CCOC(=O)C1CN(S(=O)(=O)c2ccccc2)C1	6.6	5.4	i	-3.2	17.8
CCn1c(CNC(=O)c2cccc(C)c2)nnc1SCC(=O)N1CCOCC1	-2.9	-5.9	i	-0.9	8.7
CSc1ccc(CNC(=O)CCn2ccc3cc(S(=O)(=O)N4CCCC4)ccc32)cc1	-1.6	-3.2	i	0.4	-4.8
COc1ccc(CN(C)C(=O)CCCNC(=O)c2ccc(Cl)cc2)cc1	-4.0	1.4	i	-1.7	2.8
O=c1[nH]c(SCc2ccc(OC(F)(F)F)cc2)nc2c1CCC2	.	.	i	.	.
O=C(c1cc(C2CCCCN2S(=O)(=O)c2ccc(F)cc2F)on1)N1CCOCC1 (stereo not drawn)	.	.	i	.	.
COc1cccc(C2C(C(=O)Nc3ccccc3)=C(C)N=c3s/c(=C/c4ccc(OCC(=O)O)cc4)c(=O)n32)c1 (stereo not drawn)	4.8	-10.5	i	1.2	2.5
COc1ccccc1C(=O)Nc1nc2cc3c(cc2s1)OCO3	-1.3	5.5	i	0.3	-1.0
Nc1sccc1C(=O)NCc1ccccc1	.	.	+	.	.
CCOc1ccc(NS(=O)(=O)c2ccc(C(=O)N3CC(C)OC(C)C3)cc2)cc1 (stereo not drawn)	4.1	-8.9	i	108.4*	-27.5
COc1ccc(/C=C2\S/C(=N/S(=O)(=O)c3cccs3)NC2=O)cc1	-2.7	-3.8	i	0.1	68.8*
Cc1nc(N)nc(N(C)c2ccccc2)c1Br	2.9	-11.8	i	-0.8	-6.1
Cc1ccc(CNC(=O)c2cc3c(=O)n4ccccc4nc3n(Cc3ccco3)c2=N)cc1	-2.8	2.2	i	2.6	40.6
Cc1cc(C)c2sc(NC(=O)c3ccc([N+](=O)[O-])o3)nc2c1	0.0	-4.8	?	0.5	16.0
O=C1c2cccc3c(N4CCCCC4)ccc(c23)C(=O)N1c1ccccc1O	72.8*	-117.8	+	258.9*	-240.7
Cc1ccccc1NC(=O)c1ccc(-c2ccc(Cl)cc2Cl)o1	4.1	-4.4	i	-3.0	66.2*
CCOC(=O)CN1C(=O)S/C(=C/c2ccc(N3CCCCC3)o2)C1=O	70.2*	-48.1	i	33.0	-54.5
CC(NC(=O)c1ccco1)C(=O)N1CCc2ccccc2C1 (stereo not drawn)	2.2	-1.8	+	3.7	-0.2
Cc1cc(/C=C2\NC(=S)N(C)C2=O)ccc1N1CCCC1	86.7*	-234.1	+	282.6*	-342.7
O=C(/C=C/c1ccccc1)c1ccc2c3c(cccc13)CC2	-2.5	-0.2	i	2.2	-4.0
COc1ccc(NC(=O)Nc2cccc3c2O[C@H](CN(C)S(=O)(=O)c2ccc(OC)cc2)[C@@H](C)CN([C@H](C)CO)C3=O)cc1	1.6	-3.2	i	0.3	-14.5
COc1ccc(-c2ccc3c(N)c(C(=O)c4ccc(OC)c(OC)c4)sc3n2)cc1	2.3	-18.9	i	4.4	9.2
CC1(c2ccc(OC(F)F)cc2)NC(=O)N(CC(=O)Nc2ccc(F)cc2)C1=O (stereo not drawn)	20.6	-4.8	.	35.7	-45.0
